Test results: PubChem BioAssay (NCATS)
Results filed as inconclusive are left out. Active and inactive are the calls of the source. Unless noted, calls come from the whole dose curve; as a rule, active = well fitted curve in the direction sought with a large enough effect; inconclusive = small, poorly fitted or top-dose-only effect, or another doubt; inactive = no such curve, though single readings can be large; an effect the other way counts as inactive or inconclusive.

Tests used:
[1] = tested on: Zika virus NS2B-NS3 protease (linked construct); assay: Primary screen NINDS Rhodamine qHTS for Zika virus inhibitors (AID 1347160)
Outline: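 Percent inhibition, normalized to uninhibited and enzyme-free controls, is fitted to a 4-parameter Hill equation. Fluorescence change comes from a 15-min cleavage of 1.5 microM bis-peptide Rhodamine110 substrate by 25 nM linked NS2B-NS3 at room temperature.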

[2] = HPAF-II Cancer Cell Toxicity qHTS against the NCATS CANVASS Library (AID 1347346)
Outline: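 HPAF-II cells were seeded at 1000 cells/well, allowed to settle for 4 h at 37 degrees C, then exposed to compounds in an 11-point series for 72 h. Viability was read by CellTiter-Glo luminescence.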

[3] = OV-SAHO Cancer Cell Toxicity qHTS against the NCATS CANVASS Library (AID 1347348)
Outline: (§1)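 ATP content after 72 h treatment, detected by CellTiter-Glo luminescence (15min room-temperature development), reflects cell viability. Wells contained 1000 cells and received compounds at 11 concentrations.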

[4] = Panc-1005 Cancer Cell Toxicity qHTS against the NCATS CANVASS Library (AID 1347349)
Outline: as §1

[5] = U-118MG Cancer Cell Toxicity qHTS against the NCATS CANVASS Library (AID 1347351)
Outline: as §1

[6] = A2780 Cisplatin Sensitive Ovarian Cancer Cell Toxicity qHTS against the NCATS CANVASS Library (AID 1347353)
Outline: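 A2780 cisplatin-sensitive cells (750 per well) were seeded, left 4 h at 37 °C, then pin-dosed in an 11-point series. After 72 h at 37 °C/5% CO2, viability was measured as ATPLite luminescence.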

[7] = UWB1.289-WTBRCA1 Cancer Cell Toxicity qHTS against the NCATS CANVASS Library (AID 1347354)
Outline: (§2)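 Cells were seeded at 1000 per well and allowed to settle 4 hours at 37 degrees C before pin transfer of compounds as an 11-point series. Viability was read by CellTiter-Glo luminescence after 72 hours' exposure.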

[8] = HEK-293 Cancer Cell Toxicity qHTS against the NCATS CANVASS Library (AID 1347355)
Outline: as §2

[9] = HPAF-II 24hr Apoptosis Induction qHTS against the NCATS CANVASS Library (AID 1347356)
Outline: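 HPAF-II cells (500/well) in DMEM + 10% FBS were treated with an 11-point compound series for 24 hours at 37 degrees C. Caspase-3/7 activity was then read by Caspase-Glo DEVD luminescence after 15 min.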

[10] = HEK293 18hr Apoptosis Induction qHTS against the NCATS CANVASS Library (AID 1347357)
Outline: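 HEK293 cells (500/well, DMEM + 10% FBS) treated with an 11-point series for 18 h at 37 degrees C. Caspase-3/7 activity read by Caspase-Glo luminescence after 15 min at room temperature.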

[11] = HEK293 24hr Apoptosis Induction qHTS against the NCATS CANVASS Library (AID 1347359)
Outline: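 Caspase-3/7 activation measured as luminescence from the DEVD-based Caspase-Glo reagent, 15 min at room temperature, following 24-hour compound treatment of HEK293 cells.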

[12] = HPAF-II 18hr Apoptosis Induction qHTS against the NCATS CANVASS Library (AID 1347360)
Outline: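 HPAF-II cells at 500/well were exposed for 18 h at 37 C to an 11-point compound series. Caspase-3/7 activity was read by Caspase-Glo luminescence after 15 min at RT.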

[13] = HEK293 12hr Apoptosis Induction qHTS against the NCATS CANVASS Library (AID 1347361)
Outline: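 HEK293 cells (500/well) were exposed to an 11-point qHTS concentration series for 12 hours at 37 degrees C. Caspase-3/7 activity was then read by DEVD-substrate luciferase luminescence after 15 min at room temperature.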

[14] = molecular target: Luciferin 4-monooxygenase (Photinus pyralis) (UniProt P08659); assay: Firefly luciferase counterscreen qHTS: Assay Interference Panel against the NCATS CANVASS Library (AID 1347363)
Outline: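 Luminescence inhibition readout: compounds (11-point qHTS) sat 15 min at room temperature with substrate mix (0.013 mM luciferin and ATP), then firefly luciferase was added and signal read 5 min later.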

[15] = KB-8-5-11 Cancer Cell Toxicity qHTS against the NCATS CANVASS Library (AID 1347364)
Outline: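 KB-8-5-11 cells (500/well) in DMEM + 10% FBS were exposed to compounds in an 11-point qHTS series for 72 hr at 37C, 5% CO2. Viability was read by CellTiter-Glo luminescence.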

[16] = KB-3-1 Cancer Cell Toxicity qHTS against the NCATS CANVASS Library (AID 1347366)
Outline: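 KB-3-1 cells (500/well) in DMEM with 10% FBS were exposed to compounds for 72 h at 37C. Viability was read by CellTiter-Glo luminescence.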

[17] = qHTS for ATAD5 Agonist screened against the NCATS CANVASS Library (AID 1347367)
Outline: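 Luciferase reporter under ATAD5 control, stably integrated in HEK293T cells (2000/well). Compounds (11 points) incubated 16 h at 37C; viability read first by CellTiter-Fluor, then luminescence reporting ATAD5 activation. MMS positive control.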

[18] = G06 Cancer Cell Toxicity qHTS against the NCATS CANVASS Library (AID 1347368)
Outline: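 G06 dog glioma cells seeded at 500 cells/well were exposed to compounds (11-point qHTS series) for 72 hr at 37C, 5% CO2; viability read as ATP content by CellTiterGlo luminescence.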

[19] = MCF7 Cancer Cell Toxicity qHTS against the NCATS CANVASS Library (AID 1347369)
Outline: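 MCF7 cells (500/well) were exposed 72 h at 37 °C to compounds in an 11-point series. Viability was read as ATP content by CellTiterGlo luminescence.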

[20] = J3T Cancer Cell Toxicity qHTS against the NCATS CANVASS Library (AID 1347371)
Outline: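 J3T dog glioma cells (500 cells/well) were exposed to compounds in an 11-point series for 72 hr at 37C, 5% CO2. Cytotoxicity was read as ATP content by CellTiterGlo luminescence.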

[21] = molecular target: Nuclear receptor subfamily 1 group I member 3 (Homo sapiens) (UniProt Q14994); assay: qHTS for Constitutive Androstane Receptor (CAR) Antagonist screened against the NCATS CANVASS Library (AID 1347372)
Outline: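 HepG2-CYP2B6-hCAR double-stable cells plated, 4hr attach; cpd pin-transferred; CITCO 50 nM final; 24hr 37C/5% CO2; CellTiter-Fluor 1hr (fluorescence), then ONE-Glo luminescence.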

[22] = molecular target: Nuclear receptor subfamily 1 group I member 3 (Homo sapiens) (UniProt Q14994); assay: qHTS for Constitutive Androstane Receptor (CAR) Agonist screened against the NCATS CANVASS Library (AID 1347373)
Outline: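 HepG2 cells stably expressing hCAR and a CYP2B6-2.2kb luciferase reporter were treated for 24hr at 37C with compounds (11-point qHTS) in the presence of 1.5uM PK11195. Reporter activation was read by ONE-Glo luminescence.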

[23] = qHTS for Hypoxia signaling pathway (HIF-1) antagonists against the NCATS CANVASS Library (AID 1347374)
Outline: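 HRE-bla ME-180 cells (2,000/well, 0.5% dialyzed FBS) were pre-incubated 5 h, then given an 11-point compound series plus CoCl2 (60 uM solution as added) for 17 h at 37C. CCF4 β-lactamase read (ex 405, em 460/530 nm) after 2 h at RT.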

[24] = qHTS for Hypoxia signaling pathway (HIF-1) agonists against the NCATS CANVASS Library (AID 1347375)
Outline: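 HRE-bla ME-180 cells (beta-lactamase reporter under hypoxia responsive element) in 0.5% dialyzed FBS medium, 5 h at 37C, then compound 17 h, 11-point qHTS series. CCF4-AM FRET substrate 2 h RT; 460/530 nm emission read.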

[25] = 10-beta competent E. coli microbial cell viability qHTS against the NCATS CANVASS Library (AID 1347376)
Outline: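 10-beta competent E. coli (0.9 OD culture diluted to 0.2 OD) exposed to compounds in an 11-point qHTS series, incubated overnight at 37C, 5% CO2. Viability read as ATP by BacTiter-Glo luminescence after 20 min at room temperature.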

[26] = qHTS for Inflammasome Signaling Inhibitors: IL-1-beta AlphaLISA screen against the NCATS CANVASS Library (AID 1347379)
Outline: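 Human THP-1 cells were pretreated 1 hr at 37 °C with compounds (up to 57.5 uM final), then stimulated with LPS (250 ng/mL final) and ATP (1.25 mM final). Secreted IL-1B was read by AlphaLISA after 16 hr.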

[27] = Inflammasome Signaling qHTS Counterscreen: IL-1-beta AlphaLISA counterscreen against the NCATS CANVASS Library (AID 1347381)
Outline: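 To flag interference with the AlphaLISA read-out, a known amount of purified IL-1-beta (4 pg) replaced cell supernatant. Detection used anti-IL-1-beta acceptor beads, biotinylated antibody and streptavidin donor beads at room temperature.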

[28] = qHTS for Activators of p53 Stress Response Pathway screened against the NCATS CANVASS Library (AID 1347388)
Outline: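 Beta-lactamase reporter driven by p53 response elements in HCT-116 cells, read as the 460 nm/530 nm emission ratio after CCF4 loading, following 16 h of exposure to an 11-point series. Cell viability was measured in the same wells by CellTiter-Glo luminescence.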

[29] = qHTS for activators of dead-cell proteases activity screened against the NCATS CANVASS Library (AID 1347392)
Outline: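 Compounds are pin-transferred onto attached HepG2 cells, giving 11 final concentrations. After 5 h at 37C, AAF-aminoluciferin reagent is added and luminescence is recorded at room temperature.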

[30] = qHTS for inhibitors of ER calcium dysfunction: SERCaMP assay screened against the NCATS CANVASS Library (AID 1347393)
Outline: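 Thapsigargin-induced ER calcium depletion drives GLuc-SERCaMP secretion from SH-SY5Y cells; compounds given 16 h beforehand were scored by lowered coelenterazine luminescence after 4 h challenge.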

[31] = Vero-766 cells viability qHTS against the NCATS CANVASS Library: Counterscreen for Zika virus inhibition assay (AID 1347394)
Outline: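 Vero 766 cells (1000/well), without Zika virus, were exposed to compounds for 72 h at 37C. Viability was measured by CellTiter Glo luminescence. Media-only wells served as 100% inhibition.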

[32] = qHTS for inhibitors of Wild type Zika virus screened against the NCATS CANVASS Library (AID 1347396)
Outline: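 Using ATP-based luminescence (CellTiter Glo), this screen scores rescue of Vero 766 cells from wild-type Zika killing at 72 h post-infection. Compounds are tested in a concentration series.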

[33] = Redox Reaction Profiling qHTS: Assay Interference Panel against the NCATS CANVASS Library (AID 1347401)
Outline: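 Cell-free redox surrogate: 5 uM resazurin + 200 uM DTT, 50 mM HEPES pH 7.3/50 mM NaCl; cpds pinned, 11-pt qHTS; Ex525/Em598 read t0 and t=15 min, dark.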

[34] = qHTS for inhibitors of Rabies Virus screened against the NCATS CANVASS Library (AID 1347402; calls by dose curve)

Measured: Potency

Chain of Nuclear receptor subfamily 1 group I member 3 (Homo sapiens) (Q14994 whole entry, looked up): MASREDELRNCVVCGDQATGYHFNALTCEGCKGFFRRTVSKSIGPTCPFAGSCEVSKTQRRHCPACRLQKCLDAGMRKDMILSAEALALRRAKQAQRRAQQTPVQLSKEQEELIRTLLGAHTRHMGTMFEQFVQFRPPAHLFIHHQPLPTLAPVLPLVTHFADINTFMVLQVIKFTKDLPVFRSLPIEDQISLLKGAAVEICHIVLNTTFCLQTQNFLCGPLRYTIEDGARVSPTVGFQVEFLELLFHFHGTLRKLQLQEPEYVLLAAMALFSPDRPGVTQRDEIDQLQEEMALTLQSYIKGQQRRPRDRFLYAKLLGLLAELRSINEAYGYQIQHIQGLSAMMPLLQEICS
Chain of Luciferin 4-monooxygenase (Photinus pyralis) (P08659 whole entry, looked up): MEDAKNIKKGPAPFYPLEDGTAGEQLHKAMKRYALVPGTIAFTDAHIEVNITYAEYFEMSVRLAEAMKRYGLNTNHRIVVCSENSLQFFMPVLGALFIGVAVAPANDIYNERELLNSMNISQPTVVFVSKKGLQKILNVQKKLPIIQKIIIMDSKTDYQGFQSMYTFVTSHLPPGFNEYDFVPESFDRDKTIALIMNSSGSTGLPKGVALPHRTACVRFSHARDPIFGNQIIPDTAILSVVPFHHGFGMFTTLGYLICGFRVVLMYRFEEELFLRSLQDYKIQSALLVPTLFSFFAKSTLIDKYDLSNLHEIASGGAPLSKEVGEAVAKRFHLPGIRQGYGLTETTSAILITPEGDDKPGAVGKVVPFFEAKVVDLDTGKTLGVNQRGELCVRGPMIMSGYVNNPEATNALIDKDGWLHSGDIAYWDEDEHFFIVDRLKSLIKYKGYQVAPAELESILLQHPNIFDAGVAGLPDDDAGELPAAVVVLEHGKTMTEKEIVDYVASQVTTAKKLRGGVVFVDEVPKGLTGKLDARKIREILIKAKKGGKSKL

CC1=CC2CC[C@@H]3[C@@H](C)C[C@H](C)[C@@H](C1)N23 (some centres undefined)
inactive: all assays above
